Measured values taken from PubChem BioAssay (NCATS).
Inconclusive results are not listed. Active and inactive are the calls of the source. The call rests on the fitted dose curve; in most records, active means well fitted curve in the direction sought with a large enough effect; inconclusive means small, poorly fitted or top-dose-only effect, or another doubt; inactive means no such curve, though single readings can be large; an effect the other way counts as inactive or inconclusive.

Experiments:
[1] = Quantitative High-Throughput drug screen in 47 multiple myeloma cell lines against the NCATS MIPE library collection: Karpas620_DSMZ cell viability assay (AID 1918959); conditions: Karpas620 myeloma viability, CellTiter-Glo ATP luminescence, 48 h; series mostly up to 45.8 µM; further: nearly all actives have a fitted effect of over 30% in size; further: potency means the concentration at half of the fitted maximal effect
Outline: (§1)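 Approved and investigational drugs from MIPE 4.0 were added by pin tool to 500 cells per well. After 48 hours at 37C, ATP-based CellTiter-Glo luminescence indicated remaining viability.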

[2] = Quantitative High-Throughput drug screen in 47 multiple myeloma cell lines against the NCATS MIPE library collection: KMM1_JCRB cell viability assay (AID 1918960); conditions: KMM1 myeloma viability, CellTiter-Glo ATP luminescence, 48 h; series mostly up to 45.8 µM; further: nearly all actives have a fitted effect of over 30% in size; further: potency means the concentration at half of the fitted maximal effect
Outline: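 500 cells/well; MIPE 4.0 library pinned in; 48 h, 37 °C, 5% CO2; CellTiter-Glo ATP luminescence. Controls: DMSO = 100% viability, medium only = 0%.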

[3] = Quantitative High-Throughput drug screen in 47 multiple myeloma cell lines against the NCATS MIPE library collection: Karpas417_ECACC cell viability assay (AID 1918961); conditions: Karpas417 myeloma viability, CellTiter-Glo ATP luminescence, 48 h; further: potency means the concentration at half of the fitted maximal effect
Outline: (§2)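 Inhibition of cell viability is measured here. Each line was plated at 500 cells per well, treated with MIPE 4.0 drugs, kept 48 hours at 37C, then assayed for ATP content by CellTiter-Glo luminescence.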

[4] = Quantitative High-Throughput drug screen in 47 multiple myeloma cell lines against the NCATS MIPE library collection: KHM11_PLB cell viability assay (AID 1918962); conditions: KHM11 myeloma cell viability, CellTiter-Glo ATP luminescence, 48 h; further: potency means the concentration at half of the fitted maximal effect; nearly all actives have a fitted effect of over 35% in size
Outline: as §1

[5] = Quantitative High-Throughput drug screen in 47 multiple myeloma cell lines against the NCATS MIPE library collection: JIM3_ECACC cell viability assay (AID 1918963; further: nearly all actives have a fitted effect of over 35% in size; further: potency means the concentration at half of the fitted maximal effect); conditions: JIM3 myeloma viability, CellTiter-Glo ATP, 48 h; series mostly up to 45.8 µM
Outline: as §1

[6] = Quantitative High-Throughput drug screen in 47 multiple myeloma cell lines against the NCATS MIPE library collection: JIM1_ECACC cell viability assay (AID 1918964; further: potency means the concentration at half of the fitted maximal effect); conditions: JIM1 myeloma viability, CellTiter-Glo ATP luminescence, 48 h; series mostly up to 45.8 µM
Outline: (§3)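 Luminescent ATP measurement with CellTiter-Glo gives viability, scaled between DMSO-only wells (100%) and media-only wells (0%). Cells, 500 per well, faced library compounds for 48 hours at 37C.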

[7] = Quantitative High-Throughput drug screen in 47 multiple myeloma cell lines against the NCATS MIPE library collection: INA6_PLB cell viability assay (AID 1918965; further: potency means the concentration at half of the fitted maximal effect; nearly all actives have a fitted effect of over 55% in size); conditions: INA6 myeloma viability, CellTiter-Glo ATP luminescence, 48 h
Outline: as §2

[8] = Quantitative High-Throughput drug screen in 47 multiple myeloma cell lines against the NCATS MIPE library collection: JJN3_DSMZ cell viability assay (AID 1918966; further: nearly all actives have a fitted effect of over 50% in size; further: potency means the concentration at half of the fitted maximal effect); conditions: JJN3 myeloma cells viability, CellTiter-Glo ATP, 48 h; series mostly up to 45.8 µM
Outline: as §3

[9] = Quantitative High-Throughput drug screen in 47 multiple myeloma cell lines against the NCATS MIPE library collection: H1112_PLB cell viability assay (AID 1918967; further: nearly all actives have a fitted effect of over 30% in size; further: potency means the concentration at half of the fitted maximal effect); conditions: H1112 myeloma cells viability, ATP luminescence, 48 h; series mostly up to 45.8 µM
Outline: as §3

[10] = Quantitative High-Throughput drug screen in 47 multiple myeloma cell lines against the NCATS MIPE library collection: Karpas25_ECACC cell viability assay (AID 1918968; further: potency means the concentration at half of the fitted maximal effect; nearly all actives have a fitted effect of over 35% in size); conditions: Karpas25 myeloma viability, CellTiter-Glo ATP, 48 h
Outline: as §3

[11] = Quantitative High-Throughput drug screen in 47 multiple myeloma cell lines against the NCATS MIPE library collection: KMS27_JCRB cell viability assay (AID 1918970); conditions: KMS27 myeloma cells, CellTiter-Glo ATP viability, 48 h; series mostly up to 45.8 µM; further: nearly all actives have a fitted effect of over 30% in size; further: potency means the concentration at half of the fitted maximal effect
Outline: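 Myeloma cells (500 per well) were exposed to MIPE 4.0 compounds for 48 h at 37 °C, 5% CO2; viability was read as ATP luminescence with CellTiter-Glo, normalized to DMSO-only (100%) and media-only (0%) wells.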

[12] = Quantitative High-Throughput drug screen in 47 multiple myeloma cell lines against the NCATS MIPE library collection: KMS12BM_JCRB cell viability assay (AID 1918971); conditions: KMS12BM myeloma viability, CellTiter-Glo ATP, 48 h; series mostly up to 45.8 µM; further: nearly all actives have a fitted effect of over 35% in size; further: potency means the concentration at half of the fitted maximal effect
Outline: as §3

[13] = Quantitative High-Throughput drug screen in 47 multiple myeloma cell lines against the NCATS MIPE library collection: KMS12PE_JCRB cell viability assay (AID 1918972); conditions: KMS12PE myeloma viability, CellTiter-Glo ATP, 48 h; series mostly up to 45.8 µM; further: nearly all actives have a fitted effect of over 30% in size; further: potency means the concentration at half of the fitted maximal effect
Outline: as §2

[14] = Quantitative High-Throughput drug screen in 47 multiple myeloma cell lines against the NCATS MIPE library collection: KMS20_JCRB cell viability assay (AID 1918973); conditions: CellTiter-Glo ATP, 48 h; series mostly up to 45.8 µM; further: nearly all actives have a fitted effect of over 45% in size; further: potency means the concentration at half of the fitted maximal effect
Outline: as §3

[15] = Quantitative High-Throughput drug screen in 47 multiple myeloma cell lines against the NCATS MIPE library collection: KMS21BM_JCRB cell viability assay (AID 1918974); conditions: ATP luminescence, 48 h; further: potency means the concentration at half of the fitted maximal effect
Outline: as §3

[16] = Quantitative High-Throughput drug screen in 47 multiple myeloma cell lines against the NCATS MIPE library collection: KMS26_JCRB cell viability assay (AID 1918975); conditions: KMS26 myeloma cells viability, CellTiter-Glo ATP, 48 h; further: potency means the concentration at half of the fitted maximal effect; nearly all actives have a fitted effect of over 45% in size
Outline: as §3

[17] = Quantitative High-Throughput drug screen in 47 multiple myeloma cell lines against the NCATS MIPE library collection: MMM1_PLB cell viability assay (AID 1918976); conditions: MMM1 myeloma cells viability, CellTiter-Glo, 48 h; series mostly up to 45.8 µM; further: nearly all actives have a fitted effect of over 35% in size; further: potency means the concentration at half of the fitted maximal effect
Outline: (§4)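 ATP-based luminescence (CellTiter-Glo, 5 min RT incubation) quantified surviving cells following two days' treatment with MIPE 4.0 agents at 37 °C, 5% CO2.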

[18] = Quantitative High-Throughput drug screen in 47 multiple myeloma cell lines against the NCATS MIPE library collection: MOLP8_DSMZ cell viability assay (AID 1918977); conditions: MOLP8 myeloma viability, CellTiter-Glo ATP luminescence, 48 h; series mostly up to 45.8 µM; further: nearly all actives have a fitted effect of over 45% in size; further: potency means the concentration at half of the fitted maximal effect
Outline: as §4

[19] = Quantitative High-Throughput drug screen in 47 multiple myeloma cell lines against the NCATS MIPE library collection: NCIH929_DSMZ cell viability assay (AID 1918978); conditions: NCI-H929 myeloma viability, CellTiter-Glo ATP, 48 h; series mostly up to 45.8 µM; further: nearly all actives have a fitted effect of over 35% in size; further: potency means the concentration at half of the fitted maximal effect
Outline: as §4

[20] = Quantitative High-Throughput drug screen in 47 multiple myeloma cell lines against the NCATS MIPE library collection: OCIMY1_PLB cell viability assay (AID 1918979); conditions: OCI-MY1 myeloma viability, CellTiter-Glo ATP, 48 h; series mostly up to 45.8 µM; further: nearly all actives have a fitted effect of over 35% in size
Outline: as §4

Measured: Potency

C[C@@H]1C[C@@H]([C@H](O)CC2CC(=O)NC(=O)C2)C(=O)[C@@H](C)C1
active: [1] 0.662 µM | [2] 0.209 µM | [3] 0.469 µM | [4] 0.372 µM | [5] 0.418 µM | [6] 0.148 µM | [7] 0.118 µM | [8] 0.187 µM | [9] 1.05 µM | [10] 1.05 µM | [11] 1.05 µM | [12] 0.209 µM | [13] 0.418 µM | [14] 1.66 µM | [15] 0.526 µM | [16] 0.132 µM | [17] 0.662 µM | [18] 0.296 µM | [19] 1.87 µM

COc1ccc(C(=O)N2CCCC2=O)cc1
active: [2] 1.87 µM | [6] 3.32 µM | [10] 0.935 µM
inactive: [1] | [5] | [8] | [9] | [12] | [13] | [14] | [18]

COC(=O)C1=CCCN(C)C1
inactive: [1] | [2] | [5] | [9] | [12] | [13] | [19] | [20]
active: [10] 5.9 µM | [11] 0.003 µM | [17] 1.05 µM

O=C(O)c1nn(Cc2ccc(Cl)cc2Cl)c2ccccc12
inactive: [5] | [6] | [8] | [9] | [11] | [13] | [17] | [18] | [19]
